# Measured values taken from PubChem BioAssay AID1508600 (Functional Genomics Laboratory (NCATS/FGL), 2020).
# The campaign covered roughly 53,000 sequences. About 3,700 (7%) were called active. The full list was thinned out, with actives kept by preference. Unmarked numbers belong to inactive results.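 How the source made its calls: active means gene knockdowns whose robust z-score for IL-1 alpha signal is at least 2 or at most -2, so actives lie on both sides; inactive means the rest.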
# Assay: Components of the Cytosolic LPS Sensing Pathway: Gene Identification via Genome-wide siRNA Screen;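 further: robust z of the log signal after scaling to non-targeting control siRNA wells of the plate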
# Details: RAW264.7 macrophages, IL-1a HTRF, actives lie on both sides, screened at 100 nM (by protocol), cells primed 5 h with Pam3CSK4 first
# Method in brief: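 Mouse macrophage line RAW264.7 is transfected with siRNA (100 nM final), grown 48h, primed with TLR ligand Pam3CSK4 5 h and given intracellular LipidA 24 h. IL-1a in supernatant is read by HTRF and viability by luminescence.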
row,Sequence,z-score
1,GGUUACGAAAAGCUGCCUUTT against Ints14,-0.125
2,CGAUUCCUUUGUAACGAAATT against Aldh5a1,1.04
3,GGAAGCACAUAGAAGCCAATT against Defb11,-0.504
4,GCUUUUUGACUACGUAGCCTT against Hkdc1,0.0141
5,GGCAGAUUCAGACCUUCGATT against Sult1c2,-0.753
6,GGAAAUUCGUGCAUGAAGATT against Sgsm2,-1.31
7,GCUAUAUUGUUAGCACACATT against Hmgn2,0.326
8,GGGCAGAAAAUCAUUUGUUTT against Anxa11,0.0839
9,GGUAUUUCAGAUAACCUGGTT against Bbs12,2.9 (active)
10,GGAAAUUUCAGUCGAACAGTT against Arhgap31,0.333
11,CCUCUGUCAGUUGGUUAACTT against Mon2,-2.33 (active)
12,GGGCAACAAGGAGUACUCATT against Prss45,-1.88
13,GCACUUUCAUGGAUAUAAGTT against Rab22a,-0.366
14,GCCGCUUAUAUGUAUCGCUTT against Adipoq,2.54 (active)
15,GGAAGUAUUAAUGUACAACTT against Msmo1,0.0519
16,GGCCAGCUCUCUUUUGCUATT against Cflar,2.5 (active)
17,GGAAGCCAUUAUACAUGACTT against Uvrag,-0.261
18,CCUCGAAUGCAGACGUACGTT against Sdhb,1.67
19,CCAAUCUGAAGUGCUACUATT against Trim42,0.368
20,GCUCUGUUGGAAAGGUUUATT against Exosc6,0.0305
21,GAAGAGGGCACCUAGUUUCTT against Cox7b,0.249
22,CCAGGAAUCAGUCUAUACUTT against Lrrc15,1.45

row,Sequence,z-score
1,GGUGGAGUUCGUGUUGAGCTT against Slc6a11,-0.527
2,GCUAUUAAGUUUACCCUAGTT against A730089K16Rik,-1.31
3,GGACUUUGAUGUUGAAUGUTT against Rapgef1,-0.985
4,GGAGAAGAAGGUUCUUGCCTT against Hoxb13,-1.03
5,CGAAAACUUCAUAGCUACATT against Hmg20a,-1.95
6,GCAGGCUAUGUUCUGGAAUTT against Zfp212,2.34 (active)
7,CCUCAGAAAAAGCCUAUAGTT against Kcnj3,-2.13 (active)
8,GGAACCAAUCUUGGUCUCATT against Tln2,-0.66
9,CCCAAAGCUAUCAUAUCAATT against Aff4,0.508
10,GCUUCUUGAAAGUACAUUGTT against Nae1,0.386
11,CCCAUCAAUGCUGUUAAUUTT against Entpd5,0.128
12,GCAACUUGGGAACUCUUUGTT against Pnpla7,-1.77
13,GCACGACUACUUCUCAAAUTT against Prpf6,0.376
14,GGCUGCACAAACAUGGUUCTT against Pard6a,-0.146
15,GGAACUCUGUAGACAGAAUTT against Lpin1,0.705
16,GGAGGUGGAACUGCUGUAUTT against Fam180a,-0.257
17,GCUCAGAUAAUGGCCUACATT against Smarca4,2.28 (active)
18,CAGGCUGGUUACUUUGGCUTT against Lhfpl5,-0.246
19,GGGAAAUCUAUUUUUGUGATT against Mob3c,-1.77
20,CGACAAGAAGACUUCGAAUTT against Mnt,-1.28
21,CGAAGUGACAAUAAAUCAGTT against Snapc5,-0.0661
22,GGUUUGAGAAAUUGGACAUTT against Pou6f1,3.72 (active)

row,Sequence,z-score
1,GGUCACAAAGAAGAAUCACTT against Heg1,-2.31 (active)
2,UACUCGUGGUGUUUGCAAGTT against Olfr1154,0.873
3,CCAUAGUAUUGAUGUCUGCTT against Nat8f2,0.363
4,GGAAAUCCUUGACUACAUUTT against Cyp2b19,0.31
5,GGAAAAAGCUGUGAUACUUTT against Hspbap1,-0.895
6,CCAAGUCCCUUUGUGGUGUTT against Twnk,-0.749
7,GCCCUGUAUUUUGAAUUACTT against Bmpr1b,0.0161
8,GGAAGUGGAAGUUCUGAAGTT against Tsc22d1,-0.886
9,CGCAGACAGUUUGAGGCUGTT against Gpbp1,-2.34 (active)
10,GGGUUGCUUCAACUUUUAGTT against Mpp1,-0.346
11,GGUGCAACAAUCAUUUGAATT against Casp4,-0.431
12,GGGCACCUAGUUUCCAUGATT against Cox7b,-0.385
13,GCUGGGUCAAACAUGACGUTT against Klhl17,0.452
14,GAGUGUCCGAUAGACCGUUTT against Rbm4,-0.429
15,GGUAAAUGUCUGCUCUGAGTT against Selenok,-2.53 (active)
16,GGGUCAGUGUGGAGAGUACTT against Col13a1,0.679
17,GGCAGAGAAAUGGGCAAUGTT against Hcar1,2.12 (active)
18,GCUGUACACAGUGAGGAAGTT against Gcat,5.42 (active)
19,GGAAAUAGAUCCUUUUUGATT against 2510039O18Rik,0.861
20,GGAGAUCUUGAGAUUGUAUTT against Ticrr,0.424
21,GCAGCUACUACACCAACCATT against Dlx2,-2.46 (active)
22,GGAUCUGGUACCCACCCAATT against Jak2,-1.63

row,Sequence,z-score
1,CUGUAUGUUAUCUCUACACTT against Olfr1513,0.469
2,CGAGGACUACUAGAAGAAATT against Trpc1,2.36 (active)
3,CCCGAUGAAGUGUUUUUAGTT against Oosp1,-0.753
4,GGGCAACACAGGACAUCUATT against Amot,-0.35
5,GGUUUUGUGGGAAGAGUCATT against Ccdc163,-2.99 (active)
6,GGAUAACGUAAUGAAGAUCTT against Fgfr1,-0.866
7,GCCUGAAUAUUGCUAUCACTT against Gpr107,2.35 (active)
8,GGUUUAUGGGACAGUUUUUTT against Plk2,5.58 (active)
9,GCCUCAGCAUUACCACUAUTT against Pof1b,-1.86
10,GCCUUCCAGUCAGUGAAAUTT against Foxn1,-0.174
11,GGAAACUUUCUAAAUGCUGTT against Pja1,-0.0964
12,GGCUCUUCCAACAGUUCUUTT against Grk1,2.07 (active)
13,CCAUACAUAAAAAGCCGCCTT against Il1rl1,1.29
14,GGAGAGAAGAAAAAGAAGGTT against Rrbp1,0.647
15,GCGCAAUAAGAUCUUCAUGTT against Ddx55,0.454
16,CCUAGAGCUUUUCAGAAUATT against Rsl1d1,0.4
17,GGACUUGAGUCAGCUCAUCTT against Fastk,-1.38
18,GCUUUAUUCACUCACUUUCTT against Chsy3,0.814
19,GGGUUGGAUAGAAUAUUGUTT against Xk,1.4
20,GCUACUGUGUCGGUCACAUTT against Olfr514,0.753
21,GGUGCAGUUGAACUUCUACTT against Dnajc1,2.26 (active)
22,GGAGAGGAAUCAAGUGGUGTT against Lig1,-1.04

row,Sequence,z-score
1,GGAAGGUGAUGAAGGAUCGTT against Fam118a,0.0491
2,GCAUGUACCCUCUUUGUAGTT against Gjb6,-0.954
3,GGAACCUAUGGAAGGCGUATT against Ino80b,2.64 (active)
4,UUUACUCUCAUGGUAACCUTT against Olfr798,-0.386
5,GUGACAAUGAAAAAUGUGUTT against Clec4b1,-2.42 (active)
6,GCGAAGCGAAUCCUUUUUCTT against Fosl2,0.0982
7,GGAAGACAAUAAGAAGUGGTT against Niban2,-0.576
8,GGGCUGGGUCUUCAUAAUUTT against 6330549D23Rik,1.14
9,CGAAAACAAUUACGUCUAUTT against Rfwd3,1.15
10,UGUUACUGGACUCUCCACATT against Olfr320,0.372
11,GGAACCCUUUUCAAAAGAGTT against Bclaf3,0.112
12,CGUACAUCGUCGAGAUUUUTT against Rims1,0.839
13,GGUUCUGGCUGGAAUCUACTT against Gnl1,-0.987
14,GGAAGACAAUGGUGUGAAATT against Pgm3,-0.74
15,GGUGCAGAAUGCAAUGGAUTT against Ing3,2.51 (active)
16,GCCUAACCAACAAUUCUACTT against Oas1b,1.61
17,GGAAACUUCAGACUAGUCATT against Eif2s3y,-0.0291
18,GGCAUUUACUACUUCAUAGTT against Nfam1,0.738
19,GCUACUCAGUCUUUACUAUTT against Telo2,-2.14 (active)
20,GCUAAGUUAAGCUUAAUACTT against Rbl1,3.33 (active)
